The test has as its system Pectobacterium parmentieri SCC3193. Nature of the test: DuctApe activity index (growth/respiration on compound as sole nutrient source, blank-subtracted) (activity index (0-3)); higher = stronger utilization of the compound, active = 3 or more. The settings on record: nutrient role (plate category): carbon. Here is the method:
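Biolog Phenotype Microarray plates PM1, PM2A (carbon), PM3 (nitrogen) and PM4 (phosphorus/sulfur) inoculated with P. parmentieri SCC3193 in M9-C minimal salts medium with Biolog dye A, and read in the OmniLog for 46 h. Each well was tested in triplicate and the experiment was run twice. DuctApe computed a blank-subtracted activity index (AV, 0-3) from the mean curves; growth is positive at AV >= 3 and negative at AV <= 2.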
For `CC(=O)CC(=O)O` [Acetoacetic acid], the DuctApe activity index was 0 (inactive).
On to `OC[C@H]1OC(O[C@H]2[C@H](O)[C@@H](CO)OC(O[C@H]3[C@H](O)[C@@H](CO)OC(O)[C@@H]3O)[C@@H]2O)[C@H](O)[C@@H](O)[C@@H]1O` (stereo partly specified) [Laminarin], for which the DuctApe activity index was 0 (inactive).
The value for `OC[C@H]1OC(O[C@H]2[C@H](O)[C@@H](O)C(O[C@H]3[C@H](O)[C@@H](O)[C@@H](O)O[C@@H]3CO)O[C@@H]2CO)[C@H](O)[C@@H](O)[C@@H]1O` (stereo partly specified) [Dextrin] was 0 (inactive).
The value for `O=C(O)C(O)C(O)C(=O)O` (stereo unspecified) [m-Tartaric acid] was 3 (active).
The value for `O=C(O)[C@@H](O)[C@H](O)C(=O)O` [D-Tartaric acid] was 0 (inactive); that for `O=C(CO)[C@@H](O)[C@H](O)[C@@H](O)C(=O)O` [5-Keto-D-Gluconic acid] was 0 (inactive); that for `O=C(O)[C@H]1OC(O)[C@H](O)[C@@H](O)[C@@H]1O` (stereo partly drawn) [D-Glucuronic acid] was 0 (inactive).
For the molecule `OC[C@H]1OC(O)[C@H](O)[C@@H](O)[C@H]1O` (stereo partly drawn) [D-Galactose], the DuctApe activity index was 3 (active).
With `OC[C@H]1O[C@H](OC[C@H]2O[C@H](O[C@H]3[C@H](O)[C@@H](O)[C@@H](O)O[C@@H]3CO)[C@H](O)[C@@H](O)[C@@H]2O[C@H]2O[C@H](CO)[C@@H](O)[C@H](O)[C@H]2O)[C@H](O)[C@@H](O)[C@@H]1O` [Glycogen], the DuctApe activity index was 0 (inactive).
In the case of `CC(=O)C(C)=O` [2,3-Butanedione] it was 0 (inactive).
In the case of `O=P(O)(O)OC[C@H]1OC(O)(CO)[C@@H](O)[C@@H]1O` (stereo partly drawn) [D-Fructose-6-Phosphate] it was 3 (active); in that of `OC[C@H]1O[C@H](OC[C@H]2OC(O)[C@H](O)[C@@H](O)[C@@H]2O)[C@H](O)[C@@H](O)[C@H]1O` (stereo partly drawn) [D-Melibiose], 3 (active).
In the case of `O=C(O)[C@H](O)[C@@H](O)[C@H](O)[C@H](O)CO[C@H]1O[C@H](CO)[C@H](O)[C@H](O)[C@H]1O` [Melibionic acid] it was 0 (inactive); in that of `CCCCCCCCCC(=O)O` [Capric acid], 0 (inactive).
Consider `O=C(O)CC(O)(CC(=O)O)C(=O)O` [Citric acid], for which the DuctApe activity index is 2 (inactive).
The value for `O=C(O)[C@H]1O[C@@H](O)[C@H](O)[C@@H](O)[C@H]1O` [Pectin] was 3 (active); that for `O=C(O)C(=O)O` [Oxalic acid] was 0 (inactive); that for `O=C[C@H](O)[C@H](O)[C@@H](O)CO` [L-Lyxose] was 0 (inactive).
In the case of `CCCC(=O)C(=O)O` [a-Keto-Valeric acid] it was 0 (inactive).
In the case of `C[C@H](O)[C@@H](N)C(=O)O` [D-Threonine] it was 0 (inactive); in that of `OC1OC[C@@H](O)[C@@H](O)[C@@H]1O` (stereo partly drawn) [D-Arabinose], 1 (inactive).
